The target in assay [1] is T1, Aurora kinase A (Homo sapiens) (UniProt O14965).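 Further: values are mean percent inhibition.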
T1 sequence (whole entry): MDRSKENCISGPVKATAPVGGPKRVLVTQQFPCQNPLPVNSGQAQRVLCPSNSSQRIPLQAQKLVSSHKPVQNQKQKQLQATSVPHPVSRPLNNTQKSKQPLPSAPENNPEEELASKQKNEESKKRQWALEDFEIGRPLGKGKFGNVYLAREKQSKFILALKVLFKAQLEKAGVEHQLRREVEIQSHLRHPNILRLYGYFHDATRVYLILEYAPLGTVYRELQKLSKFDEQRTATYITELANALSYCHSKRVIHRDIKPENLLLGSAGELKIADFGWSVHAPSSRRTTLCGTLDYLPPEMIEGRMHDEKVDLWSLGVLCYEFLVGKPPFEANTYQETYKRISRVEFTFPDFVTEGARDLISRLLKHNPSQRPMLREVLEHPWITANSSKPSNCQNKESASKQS
The settings on record: at 1 µM.

The target in assay [2] is Aurora kinase B (Homo sapiens) (UniProt Q96GD4). The settings on record: at 0.1 µM.
Aurora kinase B (Homo sapiens), sequence (Q96GD4 whole entry): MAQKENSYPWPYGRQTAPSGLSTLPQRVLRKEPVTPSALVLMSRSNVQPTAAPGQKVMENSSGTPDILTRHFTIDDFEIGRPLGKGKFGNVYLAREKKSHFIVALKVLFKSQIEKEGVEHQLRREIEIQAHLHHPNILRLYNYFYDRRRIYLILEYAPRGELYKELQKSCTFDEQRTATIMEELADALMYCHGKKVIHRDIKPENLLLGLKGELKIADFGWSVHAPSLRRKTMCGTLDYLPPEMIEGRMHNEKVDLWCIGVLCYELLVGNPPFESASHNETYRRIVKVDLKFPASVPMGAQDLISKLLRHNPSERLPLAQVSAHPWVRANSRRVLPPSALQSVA
Assay [3] has the same target. Particulars: at 1 µM.
Assay [4] has as its target T2, Aurora kinase C (Homo sapiens) (UniProt Q9UQB9).
T2 sequence (whole entry): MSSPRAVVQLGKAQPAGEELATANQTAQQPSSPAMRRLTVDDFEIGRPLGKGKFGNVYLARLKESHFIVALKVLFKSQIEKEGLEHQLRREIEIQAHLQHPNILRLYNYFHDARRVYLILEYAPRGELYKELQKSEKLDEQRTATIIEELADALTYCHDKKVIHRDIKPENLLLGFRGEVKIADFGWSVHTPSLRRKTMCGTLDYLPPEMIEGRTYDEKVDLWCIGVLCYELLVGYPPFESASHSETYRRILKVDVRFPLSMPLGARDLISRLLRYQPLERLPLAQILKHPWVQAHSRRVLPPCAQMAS
The settings on record: at 0.1 µM.

In assay [5] the target is T2, Aurora kinase C (Homo sapiens). Particulars: at 1 µM.
Assay [6] concerns the target Serine/threonine-protein kinase 10 (Homo sapiens) (UniProt O94804). The settings on record: at 0.1 µM.
The target is the same in assay [7]. Particulars: at 1 µM.
The target in assay [8] is T3, Mitogen-activated protein kinase kinase kinase kinase 2 (Homo sapiens) (UniProt Q12851).
T3 sequence (whole entry): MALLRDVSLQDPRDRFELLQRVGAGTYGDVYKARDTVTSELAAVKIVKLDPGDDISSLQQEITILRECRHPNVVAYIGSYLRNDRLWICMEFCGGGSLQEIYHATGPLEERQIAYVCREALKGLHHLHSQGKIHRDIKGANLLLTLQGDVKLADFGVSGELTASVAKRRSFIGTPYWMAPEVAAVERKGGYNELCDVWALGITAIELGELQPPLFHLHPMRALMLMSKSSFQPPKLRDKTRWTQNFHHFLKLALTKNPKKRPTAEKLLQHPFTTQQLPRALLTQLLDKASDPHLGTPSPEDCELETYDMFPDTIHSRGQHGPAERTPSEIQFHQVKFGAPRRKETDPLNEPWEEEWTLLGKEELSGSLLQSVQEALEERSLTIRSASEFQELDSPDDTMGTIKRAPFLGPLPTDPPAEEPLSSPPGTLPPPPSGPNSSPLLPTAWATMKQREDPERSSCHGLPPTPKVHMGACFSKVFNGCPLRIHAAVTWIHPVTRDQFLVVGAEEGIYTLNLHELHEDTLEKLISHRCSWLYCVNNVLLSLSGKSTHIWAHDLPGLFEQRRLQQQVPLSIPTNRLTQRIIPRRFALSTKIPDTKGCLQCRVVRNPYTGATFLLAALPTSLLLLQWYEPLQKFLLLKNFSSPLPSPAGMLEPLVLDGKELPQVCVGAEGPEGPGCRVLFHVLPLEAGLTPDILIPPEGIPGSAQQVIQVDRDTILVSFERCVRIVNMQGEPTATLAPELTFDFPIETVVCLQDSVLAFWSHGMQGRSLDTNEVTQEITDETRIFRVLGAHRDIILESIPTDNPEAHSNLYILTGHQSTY
The settings on record: at 0.1 µM.

In assay [9] the target is T3, Mitogen-activated protein kinase kinase kinase kinase 2 (Homo sapiens). Particulars: at 1 µM.
Assay [10] concerns the target Mitogen-activated protein kinase kinase kinase kinase 4 (Homo sapiens) (UniProt O95819). Particulars: at 0.1 µM.
Assay [11] shares this target. Particulars: at 1 µM.
Assay [12] concerns the target Dual specificity mitogen-activated protein kinase kinase 1 (Homo sapiens) (UniProt Q02750). The settings on record: at 0.1 µM.
The target is the same in assay [13]. The settings on record: at 1 µM.
For assay [14], the target named is Misshapen-like kinase 1 (Homo sapiens) (UniProt Q8N4C8). The settings on record: at 0.1 µM.
Misshapen-like kinase 1 (Homo sapiens), sequence (Q8N4C8 whole entry, looked up): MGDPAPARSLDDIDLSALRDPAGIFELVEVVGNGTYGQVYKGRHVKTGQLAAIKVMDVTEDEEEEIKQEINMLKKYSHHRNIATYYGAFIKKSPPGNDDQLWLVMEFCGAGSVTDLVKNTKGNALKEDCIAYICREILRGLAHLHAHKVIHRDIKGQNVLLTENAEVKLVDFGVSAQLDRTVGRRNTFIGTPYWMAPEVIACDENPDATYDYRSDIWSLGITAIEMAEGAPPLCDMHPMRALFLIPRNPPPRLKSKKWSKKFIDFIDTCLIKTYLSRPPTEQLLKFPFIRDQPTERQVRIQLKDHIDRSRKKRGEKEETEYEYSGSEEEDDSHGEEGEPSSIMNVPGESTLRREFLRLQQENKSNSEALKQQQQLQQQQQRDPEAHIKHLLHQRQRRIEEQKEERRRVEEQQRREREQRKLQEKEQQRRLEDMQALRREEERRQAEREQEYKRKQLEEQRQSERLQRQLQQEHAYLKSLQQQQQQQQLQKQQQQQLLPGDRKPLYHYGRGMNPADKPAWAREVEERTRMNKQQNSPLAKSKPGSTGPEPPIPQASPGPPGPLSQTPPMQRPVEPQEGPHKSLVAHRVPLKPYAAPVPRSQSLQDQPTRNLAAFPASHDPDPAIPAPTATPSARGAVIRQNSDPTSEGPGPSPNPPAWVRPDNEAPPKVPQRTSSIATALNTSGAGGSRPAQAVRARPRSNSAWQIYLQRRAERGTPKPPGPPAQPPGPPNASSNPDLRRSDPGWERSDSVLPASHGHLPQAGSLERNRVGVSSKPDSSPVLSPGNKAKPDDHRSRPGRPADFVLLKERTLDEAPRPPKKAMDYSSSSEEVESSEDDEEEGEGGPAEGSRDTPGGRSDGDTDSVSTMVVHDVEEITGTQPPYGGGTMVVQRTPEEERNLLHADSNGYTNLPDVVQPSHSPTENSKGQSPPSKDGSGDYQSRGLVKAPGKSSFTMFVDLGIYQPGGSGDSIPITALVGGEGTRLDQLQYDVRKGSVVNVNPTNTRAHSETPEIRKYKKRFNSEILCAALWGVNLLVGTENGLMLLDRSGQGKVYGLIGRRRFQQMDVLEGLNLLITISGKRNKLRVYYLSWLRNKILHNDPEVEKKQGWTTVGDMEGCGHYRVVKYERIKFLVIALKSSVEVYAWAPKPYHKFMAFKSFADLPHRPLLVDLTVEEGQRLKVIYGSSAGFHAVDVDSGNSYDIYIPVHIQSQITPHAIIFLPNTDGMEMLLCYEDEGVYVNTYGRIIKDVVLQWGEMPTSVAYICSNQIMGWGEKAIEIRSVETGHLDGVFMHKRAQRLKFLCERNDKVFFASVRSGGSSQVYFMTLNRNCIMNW
For assay [15] the target is unchanged. The settings on record: at 1 µM.
The target of assay [16] is T4, Serine/threonine-protein kinase 4 (Homo sapiens) (UniProt Q13043).
T4 sequence (whole entry): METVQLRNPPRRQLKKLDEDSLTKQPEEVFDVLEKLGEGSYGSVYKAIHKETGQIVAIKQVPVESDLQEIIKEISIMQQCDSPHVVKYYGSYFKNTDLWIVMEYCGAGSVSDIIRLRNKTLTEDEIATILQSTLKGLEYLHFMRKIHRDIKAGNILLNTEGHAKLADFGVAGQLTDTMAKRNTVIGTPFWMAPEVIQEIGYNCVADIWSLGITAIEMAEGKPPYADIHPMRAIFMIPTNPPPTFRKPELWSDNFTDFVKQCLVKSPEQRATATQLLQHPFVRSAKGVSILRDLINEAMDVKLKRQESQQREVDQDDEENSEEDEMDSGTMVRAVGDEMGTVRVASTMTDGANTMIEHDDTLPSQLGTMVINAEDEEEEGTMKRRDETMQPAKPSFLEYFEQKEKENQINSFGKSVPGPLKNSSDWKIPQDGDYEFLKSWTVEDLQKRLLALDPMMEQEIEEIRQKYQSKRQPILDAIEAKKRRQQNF
Particulars: at 0.1 µM.

Assay [17] deals with T4, Serine/threonine-protein kinase 4 (Homo sapiens). Particulars: at 1 µM.
The target of assay [18] is T5, Serine/threonine-protein kinase 3 (Homo sapiens) (UniProt Q13188).
T5 sequence (whole entry): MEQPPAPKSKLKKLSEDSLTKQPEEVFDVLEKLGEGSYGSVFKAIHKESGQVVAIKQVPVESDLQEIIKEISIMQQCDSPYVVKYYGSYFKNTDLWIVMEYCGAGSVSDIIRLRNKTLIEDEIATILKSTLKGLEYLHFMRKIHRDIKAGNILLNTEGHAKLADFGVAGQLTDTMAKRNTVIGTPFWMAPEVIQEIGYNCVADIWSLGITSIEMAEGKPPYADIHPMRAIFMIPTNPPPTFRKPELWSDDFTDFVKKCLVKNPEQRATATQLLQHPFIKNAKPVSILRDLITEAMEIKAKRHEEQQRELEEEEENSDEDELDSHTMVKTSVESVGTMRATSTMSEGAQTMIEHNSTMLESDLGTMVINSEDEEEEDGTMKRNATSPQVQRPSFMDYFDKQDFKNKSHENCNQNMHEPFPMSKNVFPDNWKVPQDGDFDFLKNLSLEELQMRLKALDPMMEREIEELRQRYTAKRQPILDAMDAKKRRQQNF
Particulars: at 0.1 µM.

Assay [19] addresses T5, Serine/threonine-protein kinase 3 (Homo sapiens). The settings on record: at 1 µM.
Assay [20] deals with Serine/threonine-protein kinase 26 (Homo sapiens) (UniProt Q9P289). Particulars: at 0.1 µM.
Serine/threonine-protein kinase 26 (Homo sapiens), sequence (Q9P289 2-416 limits assumed): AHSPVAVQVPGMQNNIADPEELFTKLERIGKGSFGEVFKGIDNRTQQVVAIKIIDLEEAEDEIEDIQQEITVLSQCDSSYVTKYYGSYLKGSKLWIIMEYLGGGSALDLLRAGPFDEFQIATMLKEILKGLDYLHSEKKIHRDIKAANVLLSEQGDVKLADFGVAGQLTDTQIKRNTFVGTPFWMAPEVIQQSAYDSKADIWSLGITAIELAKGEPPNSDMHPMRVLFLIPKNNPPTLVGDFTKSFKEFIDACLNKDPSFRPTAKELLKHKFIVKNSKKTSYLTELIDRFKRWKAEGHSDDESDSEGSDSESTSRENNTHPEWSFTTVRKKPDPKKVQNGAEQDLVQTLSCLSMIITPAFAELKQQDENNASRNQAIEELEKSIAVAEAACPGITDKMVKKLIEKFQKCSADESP

Mitogen-activated protein kinase kinase kinase kinase 4 (Homo sapiens), sequence (O95819 2-1239 limits assumed): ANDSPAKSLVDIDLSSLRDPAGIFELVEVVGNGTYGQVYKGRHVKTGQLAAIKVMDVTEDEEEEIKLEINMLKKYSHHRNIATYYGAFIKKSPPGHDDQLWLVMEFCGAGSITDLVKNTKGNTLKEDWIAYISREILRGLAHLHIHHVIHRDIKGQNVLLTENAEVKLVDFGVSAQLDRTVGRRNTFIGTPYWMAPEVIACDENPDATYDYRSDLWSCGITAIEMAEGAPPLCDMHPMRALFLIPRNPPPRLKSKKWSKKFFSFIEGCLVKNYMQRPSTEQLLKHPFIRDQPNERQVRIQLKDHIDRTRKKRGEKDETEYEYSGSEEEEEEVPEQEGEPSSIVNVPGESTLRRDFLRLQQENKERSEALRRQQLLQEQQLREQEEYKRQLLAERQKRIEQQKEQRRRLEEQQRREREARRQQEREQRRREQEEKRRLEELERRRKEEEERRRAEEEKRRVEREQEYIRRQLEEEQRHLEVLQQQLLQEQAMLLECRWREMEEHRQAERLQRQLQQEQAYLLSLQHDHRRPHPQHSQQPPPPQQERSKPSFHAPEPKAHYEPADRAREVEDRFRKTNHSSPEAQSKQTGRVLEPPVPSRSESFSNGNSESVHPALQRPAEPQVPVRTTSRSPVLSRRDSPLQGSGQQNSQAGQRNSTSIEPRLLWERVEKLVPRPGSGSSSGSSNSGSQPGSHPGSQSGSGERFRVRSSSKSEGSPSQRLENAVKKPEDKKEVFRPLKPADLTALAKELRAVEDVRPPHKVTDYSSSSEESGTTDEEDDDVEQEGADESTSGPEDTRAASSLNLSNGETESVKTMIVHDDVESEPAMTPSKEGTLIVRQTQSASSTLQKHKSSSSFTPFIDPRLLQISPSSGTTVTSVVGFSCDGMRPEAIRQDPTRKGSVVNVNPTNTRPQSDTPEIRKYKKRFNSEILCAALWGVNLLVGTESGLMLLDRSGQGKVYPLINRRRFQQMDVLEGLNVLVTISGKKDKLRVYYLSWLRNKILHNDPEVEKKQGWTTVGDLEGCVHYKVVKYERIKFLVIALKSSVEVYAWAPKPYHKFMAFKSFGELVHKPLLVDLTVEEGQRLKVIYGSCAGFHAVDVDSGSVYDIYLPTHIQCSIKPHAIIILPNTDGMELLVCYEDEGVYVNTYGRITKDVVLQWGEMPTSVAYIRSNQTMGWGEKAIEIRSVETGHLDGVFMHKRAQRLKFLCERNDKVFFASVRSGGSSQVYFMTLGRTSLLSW
Dual specificity mitogen-activated protein kinase kinase 1 (Homo sapiens), sequence (Q02750 whole entry): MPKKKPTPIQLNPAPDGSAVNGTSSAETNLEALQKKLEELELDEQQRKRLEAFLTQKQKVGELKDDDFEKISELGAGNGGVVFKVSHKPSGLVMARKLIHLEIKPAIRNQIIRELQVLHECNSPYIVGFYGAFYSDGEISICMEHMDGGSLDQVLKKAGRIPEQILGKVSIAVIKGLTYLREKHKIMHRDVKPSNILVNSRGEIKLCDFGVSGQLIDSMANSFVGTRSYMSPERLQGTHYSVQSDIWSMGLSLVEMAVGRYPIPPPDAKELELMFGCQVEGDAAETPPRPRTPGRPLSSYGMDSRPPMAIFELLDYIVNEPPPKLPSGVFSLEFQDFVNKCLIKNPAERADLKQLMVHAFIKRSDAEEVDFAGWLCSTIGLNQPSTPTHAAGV
Serine/threonine-protein kinase 10 (Homo sapiens), sequence (O94804 whole entry, looked up): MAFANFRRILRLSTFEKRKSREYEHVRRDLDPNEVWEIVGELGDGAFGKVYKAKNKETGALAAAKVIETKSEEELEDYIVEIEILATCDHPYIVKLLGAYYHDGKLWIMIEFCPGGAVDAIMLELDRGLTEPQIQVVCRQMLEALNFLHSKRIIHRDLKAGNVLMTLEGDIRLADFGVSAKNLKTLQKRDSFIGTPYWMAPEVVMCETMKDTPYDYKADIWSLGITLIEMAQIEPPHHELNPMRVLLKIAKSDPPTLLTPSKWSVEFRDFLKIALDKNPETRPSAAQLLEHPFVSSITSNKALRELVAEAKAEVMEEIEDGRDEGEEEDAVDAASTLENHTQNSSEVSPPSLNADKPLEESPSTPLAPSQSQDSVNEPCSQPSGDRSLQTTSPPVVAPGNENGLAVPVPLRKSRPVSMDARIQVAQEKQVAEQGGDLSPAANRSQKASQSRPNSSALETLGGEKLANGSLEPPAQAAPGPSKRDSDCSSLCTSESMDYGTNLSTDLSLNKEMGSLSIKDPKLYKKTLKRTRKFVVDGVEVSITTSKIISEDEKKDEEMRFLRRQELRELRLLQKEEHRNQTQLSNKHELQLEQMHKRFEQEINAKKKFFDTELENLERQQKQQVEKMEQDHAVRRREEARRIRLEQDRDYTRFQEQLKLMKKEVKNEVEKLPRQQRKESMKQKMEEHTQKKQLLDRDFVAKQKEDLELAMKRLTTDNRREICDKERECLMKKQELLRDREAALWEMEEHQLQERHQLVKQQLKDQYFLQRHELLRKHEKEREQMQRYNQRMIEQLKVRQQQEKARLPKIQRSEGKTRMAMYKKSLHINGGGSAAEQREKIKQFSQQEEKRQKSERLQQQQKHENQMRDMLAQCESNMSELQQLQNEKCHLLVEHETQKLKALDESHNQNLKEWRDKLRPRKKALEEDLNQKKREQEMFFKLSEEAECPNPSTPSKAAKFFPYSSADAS

For the molecule `CN(c1ccc(NC(=O)Nc2ccc(OC(F)(F)F)cc2)cc1)c1ccnc(Nc2cccc(S(N)(=O)=O)c2)n1`, the inhibition in [1] turned out to be 76.8%; in assay [2], 63.9%; in assay [3], 79%; in assay [4], 30.7%; in assay [5] it was 96.5%; in [6] it was 26%. Further, the inhibition turned out to be 70.4% in [7]; 18.4% in assay [8]; 69.5% in assay [9]; 24.4% in assay [10]; 85.1% in assay [11]; 3.84% in [12]. Moreover, the inhibition in [13] came out at 13.7%; in assay [14], 24.3%; in [15], 80.3%; in assay [16], 2.75%; in assay [17] it was 9.45%; in assay [18] it was 4.46%. Further, the inhibition is 6.49% in assay [19] and -1.04% in assay [20].
For the molecule `NS(=O)(=O)c1ccc(NC=C2C(=O)Nc3ccc4ncsc4c32)cc1`, the inhibition turned out to be 90.4% in assay [1]; 29.9% in assay [2]; 69.6% in assay [3]; 28.4% in [4]; 92.2% in assay [5]; 6.33% in [6]. Also, the inhibition is 26.9% in assay [7]; 27.2% in assay [8]; 66.5% in assay [9]; 69.4% in [10]; 79% in [11]; 17.5% in [12]. The inhibition in assay [13] was determined as 68.3%; in [14] it was 62.9%; in assay [15] it was 78.9%; in assay [16] it was 74.5%; in [17] it was 80.4%; in [18], 73.1%. The inhibition in assay [19] was found to be 78.2%; in assay [20], 62.1%.
With `COc1cc2ncnc(Nc3ccc4c(cnn4Cc4ccccc4)c3)c2cc1OC`, the inhibition in assay [1] stood at 7.82%; in assay [2] it was 3.48%; in [3] it was 15%; in [4] it was 1.9%; in assay [5] it was 23.7%; in [6] it was 0.29%. The inhibition was 14.2% in assay [7]; 1.57% in assay [8]; 1.51% in assay [9]; 8.32% in [10]; 9.55% in [11]; 3.32% in assay [12]. In addition, the inhibition turned out to be 2.12% in assay [13]; 7.38% in assay [14]; 9.64% in assay [15]; 3.42% in [16]; 7.03% in [17]; 2.19% in assay [18]. Besides, the inhibition in assay [19] was 5.68%; in assay [20], -0.63%.
In the case of `COc1cc(Nc2nccc(-c3cnn4ncccc34)n2)cc(OC)c1`, the inhibition amounted to 94.2% in assay [1]; 20.5% in assay [2]; 71% in [3]; 94.4% in assay [5]; 5.8% in assay [6]; 27.3% in assay [7]. For the same molecule, the inhibition was determined as 28.5% in assay [8]; 72.7% in assay [9]; 26.1% in assay [10]; 78.9% in assay [11]; 3.92% in assay [12]; 26.4% in assay [13]. Besides, the inhibition in [14] was determined as 20.6%; in assay [15], 71.9%; in assay [16], 5.52%; in assay [17], 35.6%; in assay [18], 5.54%; in [19], 29.6%. Further, the inhibition in [20] was 0.99%.
Turning to `COc1cc(/C=N/Nc2ncnc3c2cnn3C(C)C)ccc1O`, the inhibition in assay [1] is 37.7%; in assay [2] it was 3.34%; in [3], 15.5%; in assay [4], 1.77%; in [5], 13.8%; in assay [6], 3%. For the same molecule, the inhibition came to 21.7% in assay [7]; 2.5% in [8]; 9.5% in assay [9]; 7.32% in assay [10]; 21.4% in assay [11]; 2.16% in [12]. Further, the inhibition turned out to be 1.21% in assay [13]; 6.6% in [14]; 19.1% in assay [15]; 1.8% in [16]; 7.78% in [17]; 1.29% in assay [18]. Further, the values for the inhibition in [19] and in [20] were 8.02% and 0.35%, respectively.
With `Nc1nccc(C#Cc2cncnc2Nc2ccc(OCc3cccc(F)c3)c(Cl)c2)n1`, the inhibition in assay [1] stood at 15.2%; in assay [2] it was 5.2%; in assay [3], 13.2%; in [4] it was 3.04%; in assay [5] it was 10.1%; in [6] it was 5.76%. For the same molecule, the inhibition is 11.4% in assay [7]; 1.38% in [8]; -0.42% in assay [9]; 6.33% in assay [10]; 5.46% in assay [11]; 2.67% in assay [12]. Further, the inhibition amounted to 4.4% in [13]; 6.95% in [14]; 6.41% in [15]; 6.4% in assay [16]; 10.4% in [17]; 6.63% in assay [18]. Also, the inhibition was 7.32% in assay [19] and -1.78% in assay [20].
With `[O-][S+]1CCN(Cc2ccc(-c3ccc4ncnc(Nc5ccc(OCc6ccccc6)c(Cl)c5)c4c3)o2)CC1`, the inhibition was 2.75% in [1]; 3.28% in assay [2]; 5.05% in [3]; -0.09% in [4]; 1.6% in assay [5]; 3.93% in assay [6]. Moreover, the inhibition is 12.3% in assay [7]; -0.35% in assay [8]; 1.53% in [9]; 0.26% in assay [10]; 3.32% in [11]; 2.1% in [12]. Besides, the inhibition in assay [13] was 3.29%; in assay [14], -0.23%; in assay [15] it was 1.36%; in assay [16] it was 0.8%; in assay [17] it was 1.83%; in [18] it was -0.27%. Also, the inhibition is 0.41% in assay [19] and -0.67% in [20].

Values taken from ChEMBL document CHEMBL1961873, “Compounds: GSK PKIS; Assays: Nanosyn kinase panel” (2012).
